# Compound activity as filed in PubChem.
# Only some compounds are listed: those with a hit (about 3.4% of all), similar ones and a draw of the others.
# TEAD-YAP inh: TEAD-YAP interaction inhibition, primary screen, TEAD-YAP interaction inhibitor project, luminescence, HEK-TIYL cells; TEAD-Gal4/YAP UAS-luciferase luminescence; hit rate 1.4% among 640,000; inhibition, % at 9.12 µM; in the data active = inhibition above about 32%;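 also: 0% = median of test compound wells and 100% = reference inhibitor wells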
# FBW7 activator: FBW7 E3 ligase activators, primary screen, biochemical, AlphaScreen, human | F-box/WD repeat-containing protein 7 (Homo sapiens), Q969H0 | AlphaScreen FBW7–phospho-cyclin E peptide binding, activator screen | normalized activity (activation), % at 26.1 µM | hit rate 0.13% among 650,000 | AID 1259310, 2017; in the data active = normalized activity above about 1.9%;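 also: purified mutant Fbw7 with reduced substrate affinity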
# Target sequence (Q969H0 whole entry, looked up): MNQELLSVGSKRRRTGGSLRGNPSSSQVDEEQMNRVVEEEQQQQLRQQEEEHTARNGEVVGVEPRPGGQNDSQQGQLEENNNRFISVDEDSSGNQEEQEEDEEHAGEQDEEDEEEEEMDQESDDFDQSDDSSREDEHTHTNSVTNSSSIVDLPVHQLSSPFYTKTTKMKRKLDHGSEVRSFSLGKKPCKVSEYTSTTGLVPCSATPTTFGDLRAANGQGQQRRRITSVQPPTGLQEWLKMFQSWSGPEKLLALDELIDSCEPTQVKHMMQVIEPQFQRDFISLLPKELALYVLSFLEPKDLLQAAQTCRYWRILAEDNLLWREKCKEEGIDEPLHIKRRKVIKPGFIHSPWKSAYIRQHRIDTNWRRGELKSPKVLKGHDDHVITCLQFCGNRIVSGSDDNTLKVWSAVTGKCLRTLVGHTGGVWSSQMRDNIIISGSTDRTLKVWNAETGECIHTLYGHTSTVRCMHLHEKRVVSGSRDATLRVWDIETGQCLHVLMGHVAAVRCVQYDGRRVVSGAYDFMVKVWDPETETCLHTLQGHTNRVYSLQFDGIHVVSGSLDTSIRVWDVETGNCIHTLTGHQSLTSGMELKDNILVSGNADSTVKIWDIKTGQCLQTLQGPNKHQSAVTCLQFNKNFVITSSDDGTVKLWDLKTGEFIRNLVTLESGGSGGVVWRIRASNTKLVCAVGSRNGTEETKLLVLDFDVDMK
# GPR151 ag: activators of human GPR151, primary screen, cell-based, PathHunter beta-arrestin, luminescence; G-protein coupled receptor 151 (Homo sapiens), Q8TDV0; PathHunter beta-arrestin GPR151 cells; activation, % at 11.2 µM; hit rate 1% among 650,000; in the data active = activation above about 4.9%;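 also: 0% = median of compound wells and 100% = cells with positive control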
# MITF inh: MITF inhibitors, primary screen, biochemical, AlphaScreen, human | AlphaScreen MITF homodimerization, bead proximity signal | AID 1259374, 2018 | Microphthalmia-associated transcription factor (Homo sapiens), O75030 | inhibition, % at 2.6 µM | hit rate 0.91% among 650,000; in the data active = inhibition above about 50%;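 also: 0% = vehicle wells with protein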
# Active calls of the source: *.
SMILES,TEAD-YAP inh,FBW7 activator,GPR151 ag,MITF inh
O=C(Nc1ccnc2ccccc12)c1ccc(Br)cc1,60*,1,0,2
O=C(N/N=C/c1cccc(O)c1)c1cnccn1,-6,0,-5,-2
COc1ccc(C2CC(=O)C3=C(C2)NC(C)=C(C(=O)OC(C)C)C3c2cccc([N+](=O)[O-])c2)cc1OC (stereo not given),39*,0,-1,-10
CSc1cccc(NC(=O)C2C3C=CC4(O3)C2C(=O)N(CCN2CCCCC2C)C4C(=O)NC2CCCCC2)c1 (stereo not given),2,0,-1,13
CC(C)(c1ccccc1)c1ccc(OCC(=O)NC2CCCC2)cc1,-4,1.9*,0,12
Cc1ccc(/C=C/C(=O)n2nc(C)cc2C)cc1,-17,0,2,0
COc1ccccc1N1CC(O)(c2ccccc2)[N+]2=C1CCCCC2 (stereo not given),5,0,1,9
CC(C)(C)P(=NC(=S)NCCCO)(N1CCCCCC1)N1CCCCCC1,73*,0,1,16
Cn1c(Nc2cc(C(=O)NCc3cccc(C(F)(F)F)c3)ccn2)nc2ccccc21,35*,0,1,10
COc1ccccc1OCCN1CCCCC1,10,0,-1,27
Cc1cc(C(=O)CCl)c(C)n1-c1ccccc1F,7,0,0,8
Cn1cc(-c2ccc3cnc(Nc4ccc(-n5cnc(N6CCOCC6)n5)cc4)nc3c2OCCN2CCOCC2)cn1,96*,0,-2,33
CCSCCOC(=O)C1=C(C)NC(=O)NC1c1cc(Br)ccc1OC (stereo not given),19,1,-1,13
COc1ccc(-c2nc3n(n2)C(c2ccncc2)C(C(=O)Nc2cccnc2)=C(C)N3)cc1 (stereo not given),2,0,-1,5
O=C(CN(Cc1ccccc1)S(=O)(=O)c1cc(Cl)ccc1Cl)N1CCCC1,-2,0,3,22
N#Cc1ccccc1NC(=O)COC(=O)CSc1nnc(-c2ccc3c(c2)OCO3)o1,38*,0,-2,-1
CCCCCCSc1nc2sc3c(c2c(=O)n1-c1ccc(C)cc1)CC(C)(C)OC3,1,0,1,10
Cc1ccc2nc(-c3ccccc3)[nH]c2c1,51*,0,-11,-1
O=C(Nc1cccc(O)c1)c1cc(-c2cccs2)on1,77*,1,-4,13
Cc1cnc(Nc2ccc(N3CCOCC3)cc2)nc1Nc1ccccc1,63*,0,1,30
COc1cc(C2C(C(=O)N3CCOCC3)=C(C)NC3=C2C(=O)CC(C)(C)C3)cc(Br)c1OC (stereo not given),6,0,2,1
CCN(CC)C(=O)Cn1cnc2sc(C(=O)Nc3nc4ccccc4s3)c(C)c2c1=O,80*,0,0,-7
COC(=O)c1ccc(C(=O)Nc2nc3ccc4nc(C)sc4c3s2)cc1,4,0,-1,6
Cc1sc(NC(=O)c2ccco2)c(C(c2cccnc2)N2CCCCC2)c1C (stereo not given),41*,0,4,2
COC(=O)CSc1nc2sc3c(c2c(=O)n1-c1ccc(OC)cc1)CC(C)(C)OC3,-3,0,-1,3
SMILES,TEAD-YAP inh,FBW7 activator,GPR151 ag,MITF inh
CSc1ccccc1NC(=O)c1cc2nc(-c3ccccc3)cc(-c3ccccc3)n2n1,5,0,0,-4
COc1ccc(OC)c(NC(=O)c2cnc(N3CCN(c4ccccc4OC)CC3)c3ccccc23)c1,40*,0,-1,-5
O=[N+]([O-])c1c(Cl)cc(O)c2c1C1C=CCC1C(C1CC=CCC1)N2 (stereo not given),10,0,-1,13
COc1ccc2c(c1)CC(C(=O)Nc1ccc(-c3cn[nH]n3)cc1)CO2 (stereo not given),0,5.9*,1,-16
Oc1ccc(/C=N/Nc2nn[nH]n2)c(O)c1O,4,-1,0,95*
COc1ccccc1-c1nc(Cn2cnc3cc(C)c(C)cc32)no1,33*,1,3,-3
COc1ccc(-c2cc3nc(C)c(CCC(=O)N4CCCC4)c(C)n3n2)c(OC)c1,6,0,1,-4
COc1ccccc1NC(=O)Cn1cnc2sc(C(=O)Nc3ccc(C(F)(F)F)cc3)c(C)c2c1=O,-6,2.2*,0,6
Cc1cccc(CCNS(=O)(=O)c2ccc3c(c2)NC(=O)CC(=O)N3)c1,10,0,-1,0
COC(=O)C1=C(C)N(Cc2ccco2)C(=O)/C1=C\c1cc(C)n(-c2ccccc2F)c1C,-10,0,0,72*
